Laboratory results reported in PubChem BioAssay.
Calls of active or inactive are those of the source. No rule for the calls is given here.

What follows are compounds tested against Pantothenate synthetase (Mycobacterium tuberculosis (strain ATCC 25618 / H37Rv)) (UniProt P9WIL5) (assay: Coupled enzyme confirmation of inhibitors against recombinant Mtb PanC (AID 375;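 also: 0% = full reaction with vehicle and 100% = no enzyme background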)). Conditions: coupled enzyme assay; at 10 µM, hits give high values.
Pantothenate synthetase (Mycobacterium tuberculosis (strain ATCC 25618 / H37Rv)), sequence (P9WIL5 whole entry, looked up): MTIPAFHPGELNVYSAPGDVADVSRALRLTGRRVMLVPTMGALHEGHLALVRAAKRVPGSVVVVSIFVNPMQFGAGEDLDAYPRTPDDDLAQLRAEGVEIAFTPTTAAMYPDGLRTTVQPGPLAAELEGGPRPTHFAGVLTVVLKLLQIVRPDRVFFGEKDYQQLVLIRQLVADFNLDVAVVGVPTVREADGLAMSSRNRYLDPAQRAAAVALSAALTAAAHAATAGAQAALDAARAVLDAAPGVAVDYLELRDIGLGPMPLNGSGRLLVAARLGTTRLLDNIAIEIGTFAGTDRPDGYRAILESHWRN

| Structure (SMILES) | inhibition |
| --- | --- |
| COc1ccc(NC(=O)CCNC(=O)Cn2ccc3ccccc3c2=O)c(OC)c1 | 0% (inactive) |
| Cc1cc(NC(=O)c2ccccc2)ncc1NC(=O)c1ccco1 | 0% (inactive) |
| COc1ccc(C(=O)OC(COc2ccccc2)Cn2ccnc2)cc1 (stereo not given) | 0% (inactive) |
| Cn1c(=O)oc2cc(S(=O)(=O)NCCC(=O)N3CCc4ccccc4C3)ccc21 | 0% (inactive) |
| CCCCCC1NC(=O)NC1CCCCCC(=O)O (stereo not given) | 0% (inactive) |
| Cc1ccc(CS(=O)(=O)Cc2ccc(C(=O)NCc3ccccn3)o2)cc1 | 0% (inactive) |
| C=CCN=C1SCC(=O)N1S(=O)(=O)c1ccc(C)cc1 | 0% (inactive) |
| Cc1occc1-c1nnc(SCC(=O)c2ccc(F)cc2)n1Cc1ccco1 | 3% (inactive) |
| CCn1c(CSc2nnc(-c3cccnc3)n2-c2ccccc2C)nc2cc(C(=O)O)ccc21 | 0% (inactive) |
| Cc1ccccc1NS(=O)(=O)c1cc(C(=O)N2CCCC2)ccc1C | 0% (inactive) |
| O=C(O)c1ccc(-c2ccc(O)c(F)c2)cc1 | 1% (inactive) |
| COC(=O)CSC1=NS(=O)(=O)c2ccccc21 | 0% (inactive) |
| N#CC(C(=O)c1ccco1)c1ccccn1 (stereo not given) | 3% (inactive) |
| CCC(C)(C)n1nnnc1C(c1ccncc1)N1CCN(c2cccc(OC)c2)CC1 (stereo not given) | 0% (inactive) |
| CCOC(=O)c1sc(C)c2c(=O)n(CC)nnc12 | 0% (inactive) |
| CC(C)C(OC(=O)c1ccco1)C(=O)NCc1ccccc1 (stereo not given) | 5% (inactive) |
| O=C(Nc1ccc(N2CCCCC2)cc1)c1ccc(F)cc1 | 0% (inactive) |
| O=C(CN(c1ccc(F)cc1)S(=O)(=O)c1ccc2c(c1)OCCO2)Nc1ccc2c(c1)OCO2 | 3% (inactive) |
| Cc1ccc(S(=O)(=O)NCC(c2cccnc2)N(C)C)cc1 (stereo not given) | 3% (inactive) |
| CC(=O)OCC(=O)c1ccc2ccn(C(C)=O)c2c1 | 3% (inactive) |

| Structure (SMILES) | inhibition |
| --- | --- |
| O=C(CCCn1c(=S)[nH]c2ccccc2c1=O)N1CCCCC1 | 0% (inactive) |
| COc1ccc(C)cc1NC(=O)c1nnn(Cc2cccc(F)c2)c1N | 13% (inactive) |
| c1ccc(CCc2nn3c(Cn4cnc5ccccc54)nnc3s2)cc1 | 5% (inactive) |
| Cc1nc(C)c2c(c1C(F)(F)F)-c1ccccc1C2(F)F | 0% (inactive) |
| CN(c1ccccc1C(=O)NCC1CCCO1)S(C)(=O)=O (stereo not given) | 2% (inactive) |
| COc1ccc2nc(NC(=O)C3CCCN(S(=O)(=O)c4cccc5nsnc45)C3)sc2c1 (stereo not given) | 5% (inactive) |
| C[C@]12CC[C@@H]3c4ccc(OC(=O)c5ccccc5)cc4CC[C@H]3[C@@H]1CC[C@@H]2O | 0% (inactive) |
| Cn1nc(-c2ccc(N3CCCCC3)c(NC(=O)c3ccco3)c2)c2ccccc2c1=O | 0% (inactive) |
| CCNc1ccc(C(=O)OCC)cc1NC(=O)c1cc(S(=O)(=O)N2CCOCC2)ccc1C | 2% (inactive) |
| COc1ccccc1C(=O)n1nc(-c2ccc(Cl)cc2)nc1N | 3% (inactive) |
| CCN=C1SC(CC(=O)Nc2ccccc2)C(=O)N1CC (stereo not given) | 5% (inactive) |
| Cc1ccc(C(=O)CSc2n[nH]c(-c3ccco3)n2)cc1C | 1% (inactive) |
| CNC[C@H](O)c1cccc(O)c1 | 0% (inactive) |
| COc1ccc(C(=O)NCCn2ccc3ccccc32)cc1 | 0% (inactive) |
| O=C(CSc1nnc(-c2ccc(Br)cc2)n1C1CCCCC1)N1CCCC1 | 2% (inactive) |
| COc1ccc(OC)c(NC(=O)CCN2CCN(c3ccccc3F)CC2)c1 | 4% (inactive) |
| COc1cc(C(=O)N2CCCC(c3nc(-c4cccs4)no3)C2)cc(OC)c1OC (stereo not given) | 0% (inactive) |
| O=C(NCC(F)(F)F)Nc1cccnc1 | 7% (inactive) |
| COC(=O)C(C)Oc1ccc2c3c(c(=O)oc2c1)CCCCC3 (stereo not given) | 2% (inactive) |
| CC(C)C(NC(=O)OCc1ccccc1)C(=O)OCC(=O)NCc1ccco1 (stereo not given) | 7% (inactive) |
